The source made the active and inactive calls. How the source made its calls: active means hit-call score of the fitted dose curve at least 0.9, where 1 is the maximum; inactive means score below 0.9.

Read-out in this assay: Intercellular Adhesion Molecule 1 (ICAM1), ICAM1 (gene 3383)
The assay is described as follows: BSK_KF3CT_ICAM1: BioMAP Diversity Plus: KF3CT Assay for Intercellular Adhesion Molecule 1 (ICAM1) Biomarker Activity (AID 2283067). The note with it: primary human keratinocytes with fibroblasts; actives raise or lower the signal. How it is done: BSK_KF3CT is a cell-based, multiplexed-readout assay that uses keratinocytes and foreskin fibroblasts, a human skin primary cell co-culture, with measurements taken at 24 hours after chemical dosing in a 96-well plate.BSK_KF3CT_ICAM1 is an assay component measured in the BSK_KF3CT assay. It measures ICAM-1 antibody related to regulation of gene expression using ELISA technology.Data from the assay component BSK_KF3CT_ICAM1 was analyzed into 1 assay endpoint. This assay endpoint, BSK_KF3CT_ICAM1, was analyzed with bidirectional fitting relative to DMSO as the negative control and baseline of activity. Using a type of binding reporter, gain or loss-of-signal activity can be used to understand changes in the signaling as they relate to the gene ICAM1. Furthermore, this assay endpoint can be referred to as a primary readout, because this assay has produced multiple assay endpoints where this one serves a signaling function. To generalize the intended target to other relatable targets, this assay endpoint is annotated to the cell adhesion molecules intended target family, where the subfamily is Immunoglobulin CAM.
The levels of cell surface (or secreted, indicated by the prefix "s") biomarker endpoints were measured by ELISA. Overt cytotoxicity to cells in confluent adherent cultures (all systems other than the BT system) was assessed by measuring total protein levels using sulforhodamine B (SRB) staining in parallel cultures at the time of biomarker measurements, indicated as SRB endpoints. For proliferation assays for adherent cell types, individual cell types are cultured at sub-confluence and relative cell numbers quantified by SRB staining at time points optimized for each system (48 h: 3C and CASM3C systems; 72 h: BT and HDF3CGF systems; 96 h: SAg system). SRB was performed by staining cells with 0.1% SRB after fixation with 10% TCA and reading wells at 560 nm.Viability and proliferation of PBMC (T cells) was quantified by Alamar Blue reduction for the SAg and BT systems. For PBMC viability (referred to as PBMC Cytotoxicity within the assay endpoint names), cells were plated (75,000/well in a 96-well plate) and then chemical samples added for 1 h before addition of activators, SEB and TSST-1 (20 ng/mL final concentration each). Cells were incubated for 90 h. Then, Alamar Blue (20 uL/well) (Invitrogen, Cat DAL1100) was added for 6 h, and the plates were read with a fluorescence microplate reader at 546/580 nm (excitation/emission). For PBMC proliferation, cells were plated and activated as above but incubated for only 16 h prior to addition of Alamar Blue. Plates were read after 6 h.
In the case of `CC(=O)S[C@H](C(=O)N[C@H]1Cc2ccccc2[C@H]2CCC[C@@H](C(=O)O)N2C1=O)C(C)C`, the outcome was inactive.
Regarding `CCCCCCCCCC[N+](C)(C)[O-]`, the outcome was inactive.
The same measure, in the same setting: with `N[C@@H](Cc1c[nH]c2ccccc12)C(=O)O` the entry was “inactive”; with `CC(=O)O`, “inactive”.
Take `CCCCCCC(CCCCCCCCCCC(=O)OCC(COC(C)=O)OC(C)=O)OC(C)=O` (stereo not given): the outcome was inactive.
Same read-out and setting: the value for `C=CCCCCCCCCCCCC` was “inactive”.
What is called AC50 is the concentration at which the activity in the assay is half-maximal. Consider `O=C1c2c(O)cccc2Cc2cccc(O)c21`, for which the AC50 was 25.1 µM (active).
On to `CCCCc1nc2cccnc2n1Cc1ccc(-c2ccccc2-c2nnn[nH]2)cc1`, for which the result was inactive.
On to `OCC(CO)n1cnc(-c2ccc(F)cc2)c1-c1ccnc(Oc2ccccc2)n1`, for which the outcome was inactive.
On the same count and under the same terms, the value for `Cn1cnc2c1c(=O)[nH]c(=O)n2C` was “inactive”.
In the case of `CC1(C)C(=O)NC(=O)N1CO`, the outcome was inactive.
Still for that read-out and setting: the value for `NC=O` was “inactive”.
Regarding `CCCCCCC(C=O)=Cc1ccccc1`, the outcome was inactive.
As to `c1ccc2occc2c1`, the result was inactive.
Regarding `Cc1cn([C@H]2C=C[C@@H](CO)O2)c(=O)[nH]c1=O`, the result was inactive.
`Cc1c(C)c2c(c(C)c1O)CCC(C)(COc1ccc(CC3SC(=O)NC3=O)cc1)O2` (stereo not given): the concentration at half-maximal activity (AC50) is 14.1 µM (active).
For the compound `Nc1nc(Cl)nc2c1ncn2[C@H]1C[C@H](O)[C@@H](CO)O1`, the outcome was inactive.
With `CC(=O)O[C@]1(C(C)=O)CC[C@H]2[C@@H]3C=C(Cl)C4=CC(=O)[C@@H]5C[C@@H]5[C@]4(C)[C@H]3CC[C@@]21C`, the outcome was inactive.
Take `CO[C@@H]1COCC[C@@H]1N[C@@H]1CC[C@@](C(=O)N2CCc3ncc(C(F)(F)F)cc3C2)(C(C)C)C1`: the result was inactive.
Regarding `Cc1ccc(-c2cc(C(F)(F)F)nn2-c2ccc(S(N)(=O)=O)cc2)cc1`, the result was inactive.
For the compound `C#CC(O)C(CC)CCCC` (stereo not given), the outcome was inactive.
Same read-out and setting: with `Cc1cc(SC2=C(O)C[C@@](CCc3ccc(N)cc3)(C(C)C)OC2=O)c(C(C)(C)C)cc1CO` the entry was “inactive”; with `CCCCC(CC)COC(=O)CCCCCCCC(=O)OCC(CC)CCCC` (stereo not given), “inactive”.
As to `CN(C)CCCN1c2ccccc2Sc2ccc(Cl)cc21`, the AC50 is 35.4 µM (active).
On to `O=C(O)c1[nH]n(-c2ccc(S(=O)(=O)O)cc2)c(=O)c1N=Nc1ccc(S(=O)(=O)O)cc1`, for which the outcome was inactive.
Consider `NCCOCCOCCN`, for which the result was inactive.
For the compound `CS(=O)(=O)c1ccc([C@@H](C[C@H]2CCC(=O)C2)C(=O)Nc2cnccn2)cc1Cl`, the outcome was inactive.
For the compound `CC(=O)OCC(COC(C)=O)OC(C)=O`, the outcome was inactive.
In the case of `CN(C)C(=O)NC1(c2ccccc2)CCN(CC[C@@]2(c3ccc(F)c(F)c3)CN(C(=O)c3ccccc3)CCO2)CC1`, the outcome was inactive.
On to `CC(C)COC(=O)CCCCC(=O)OCC(C)C`, for which the result was inactive.
For the compound `CCCC(=O)O`, the outcome was inactive.
`CC(C)c1cccc(C(C)C)c1`: the outcome was inactive.
Take `CC(C)(C)c1ccccc1`: the result was inactive.
Regarding `CCCCC(CC)CO` (stereo not given), the outcome was inactive.
On to `O=C(O)c1cccnc1`, for which the outcome was inactive.
On to `CSc1ccc(Oc2ccc(S(N)(=O)=O)cc2CN(C)C)cc1C`, for which the result was inactive.
The same measure, in the same setting: the value for `O=C1O[C@H]([C@H](O)CO)C(O)=C1O` was “inactive”.
As to `COC(=O)CCC(=O)OC`, the result was inactive.
For the compound `CCCCCCCCCCCCCCOS(=O)(=O)O`, the AC50 was 16.2 µM (active).
Consider `CC(C)c1cccc(C(C)C)c1NC(=O)NS(=O)(=O)c1cc(C(C)(C)O)co1`, for which the outcome was inactive.

These data come from PubChem BioAssay (EPA / NIEHS).
